# Measured values published in ChEMBL document CHEMBL4513216, “Probing the Open Global Health Chemical Diversity Library for Multistage-Active Starting Points for Next-Generation Antimalarials” (ACS Infect Dis, 2020).
# Screen size: about 68,000 compounds; about 2,700 (4%) showed an effect of 50% or more. The sample holds strong results, similar compounds and a random draw of the others, so the mix is not that of the screen.
# Tested on: Plasmodium berghei
# Assay: Screen against P. berghei liver stage (PbLuc), transformed with Luciferase, at 2uM
# Assay type: functional, HepG2
# Settings: tested at 2 uM
row,SMILES,INHIBITION
1,CC(=O)N1CCCC(C(=O)NCCc2ccc(F)c(Br)c2)C1 (centres undefined),63.17%
2,CC(=O)NC1CCN(c2ncnc3c2c(C)nn3C)C1 (centres undefined),32.56%
3,COc1cc(Oc2ncccc2C(F)(F)F)ccc1CN1CCCC1,66.12%
4,CCc1nc(CN2CCN(C(=O)c3cc(C)nn3C)CC2)cs1,53.98%
5,Cc1noc(C)c1C(=O)NCC(c1ccsc1)N(C)C (centres undefined),-12.82%
6,COCCN1C[C@H]2[C@@H](C1)N(C(=O)COc1ccccc1)CC[C@H]2OC,-75.33%
7,CN(C)c1cc(C(=O)N2CCCC2)ccn1,-18.23%
8,Cc1ccc([C@@H]2CN(S(=O)(=O)N3CCC(C)CC3)C[C@H]2N(C)C)cc1,65.1%
9,CCOC(C)c1nccn1Cc1noc(CC)n1 (centres undefined),-12.93%
10,CN1CC2(CCCN(Cc3nnc(-c4ccco4)o3)CC2)OC1=O (centres undefined),16.82%
11,COc1ccc2cc(C(=O)N3CCCC3Cn3cc(C)cn3)[nH]c2c1 (centres undefined),53.98%
12,CCCS(=O)(=O)N1C[C@@H]2CN(Cc3ccoc3)CCO[C@@H]2C1,33.4%
13,Cc1cc2nc(SCC(=O)N3CCOCC3)n(CC(C)C)c(=O)c2[nH]1,50.74%
14,O=C(NCc1nnc2n1CCC2)N(Cc1ccco1)C1CC1,17.52%
15,Cc1nc(C)n(CC2CN(CCCc3ccccc3)CCO2)n1 (centres undefined),40.72%
16,CN(C)[C@@H]1C[C@@H](CO)N(C(=O)Nc2cccc(F)c2F)C1,-57.1%
17,CC(C)(CN1CCC(Cc2ccc(C(=O)O)cc2)C1)N1CCOCC1 (centres undefined),52.01%
18,Cc1nn(C)cc1-c1cc(C(F)(F)F)c2c(C)nn(CC(=O)O)c2n1,15.91%
19,CCCc1nccn1-c1ccc(C(C)O)cc1 (centres undefined),10.23%
20,COCC(O)CN1CCC(NC(=O)c2cccc(C)c2)CC1 (centres undefined),2.32%
21,CN(C)c1nc(NCCc2cnccn2)ncc1F,44.19%
22,NC(=O)C1CCCN1c1cc(N2CCc3ccccc3C2)ncn1 (centres undefined),-4.95%
23,CCc1cc(NCCN2CCNC2=O)n2nccc2n1,25.69%
24,Cc1nn(C)c(N(C)C)c1CNCC(O)c1ccccc1F (centres undefined),49.9%
25,CCCc1noc(C2CCN(S(=O)(=O)c3cccs3)CC2)n1,-64.06%
26,CSCC(=O)N1CCCC1c1noc(C2CC2)n1 (centres undefined),27.44%
27,COCC1CN(CC2CC2)Cc2nn(C)cc21 (centres undefined),30.38%

row,SMILES,INHIBITION
1,Cc1nnc(N2CCCC3(CN(Cc4cnn(C)c4)CCO3)C2)o1 (centres undefined),16.39%
2,O=C(COc1coc(CN2CCCCC2)cc1=O)NCc1ccccc1,-11.78%
3,COc1ccc(C2CC(=O)Nc3c2nc2n3CCCC2)cc1O (centres undefined),24.29%
4,Cc1cc(C(=O)N2CCN(S(C)(=O)=O)[C@@H](C)C2)c(F)cc1F,1.27%
5,COc1ccccc1-n1nc(C(C)C)nc1Cc1nnc(N)s1,49.32%
6,CCCS(=O)(=O)N1CC(=O)N(Cc2cccc(OC)c2OC)CC(O)C1 (centres undefined),-13.32%
7,O=C(Nc1ccccn1)NC(CCCO)c1ccccc1 (centres undefined),-67.62%
8,COCCC1COC2(CCN(C(=O)c3cccnc3)CC2)C1 (centres undefined),1.81%
9,COC(=O)C1CCCCN1C(=O)c1ccc(N(C)C)cc1F (centres undefined),36.67%
10,O=C(CC1CCCC1)N1CCN(c2ccc(-n3cncn3)nn2)CC1,59.76%
11,COCC1Cn2nnc(-c3cnn(C)c3)c2CN1Cc1cccs1 (centres undefined),-34.95%
12,CN1CCN(c2cccc(Cl)c2CNCCS(C)(=O)=O)CC1,4.42%
13,CO[C@@H]1CCN(Cc2cnn(C)c2)[C@@H]2CN(Cc3cccnc3)C[C@@H]21,51.05%
14,CS(=O)(=O)c1cccc(S(=O)(=O)NC(=O)CCC2CCCCC2)c1,-10.29%
15,CCc1nsc(NC2CCCn3nc(COC)nc32)n1 (centres undefined),-11.71%
16,Cc1ccc(C(=O)NC2CCCN(S(C)(=O)=O)C2)c(=O)[nH]1 (centres undefined),-34.79%
17,Cc1nnc2n1CCN(CC(=O)N1CCc3ccccc3C1)C2,36.64%
18,CS(=O)(=O)N1CC2(CCN(C(=O)c3ccncc3)CC2)c2ccccc21,9.53%
19,CS(=O)(=O)Cc1nc(CN2CCC(C(F)(F)F)CC2)cs1,62.51%
20,CN1C(=O)c2cccc(NC(=O)c3ccc4c(c3)OCCO4)c2C1=O,27.8%
21,CN(C)C(=O)CN1CCOCC2(CCN(CC3CCOC3)CC2)C1 (centres undefined),82.53%
22,Cc1nc(NC(=O)CN2CCc3c(nc(C(C)C)n3C)C2)sc1C,-1.14%
23,CSc1ncccc1C(=O)NCc1ccc(N(C)C)cc1,10.65%
24,Cn1ncc2c(=O)[nH]c(CN3CCCC3CC3CCCCC3)nc21 (centres undefined),-5.15%
25,CC(O)CNC(=O)CCc1nc2ncccc2[nH]1 (centres undefined),17.33%
26,CCOC(=O)c1n[nH]cc1CN1CCCC(N(C)Cc2ccccc2)C1 (centres undefined),52.3%
27,COc1cc(C2(C(=O)N3CCN(CC(C)(C)O)CC3)CC2)ccc1C,17.48%
